Screens: PubChem BioAssay, National Center for Advancing Translational Sciences (NCATS)
Sfp inh: qHTS Assay for Inhibitors of Bacillus subtilis Sfp phosphopantetheinyl transferase (PPTase); 310,000 compounds, 3.5% hits; 4'-phosphopantetheinyl transferase ffp (Bacillus subtilis), Q9F4F7; Potency, µM, actives largely listed as inhibitors; AID 1490, 2009; Biochemical Sfp PPTase activity, qHTS;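 also: the enzyme is Sfp with the accession as filed and its product quenches rhodamine fluorescence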
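Fluorescence-quenching assay with 15 nM Sfp, 5 uM rhodamine-CoA and 12.5 uM BHQ-2-labelled ybbR peptide in pH 7.6 Hepes/MgCl2 buffer. Enzyme was pre-incubated with compound for 15 min at room temperature. Rate was taken from the 30-min fluorescence change (525/598 nm).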
HP1b binding inh: HTS for Inhibitors of HP1-beta Chromodomain Interactions with Methylated Histone Tails | AlphaScreen HP1-beta / biotin-H3K9me3 peptide binding | Potency, µM (top dose mostly 114 µM), hits mostly inhibitors | 390,000 compounds, 0.56% hits | AID 540317, 2011; also: nearly all actives have a fitted effect of over 70% in size
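Compound inhibition of the preformed complex between 50 nM HP1-beta and 50 nM biotinylated H3K9me3 peptide was read by AlphaScreen. Buffer was PBS pH 7.4 with 0.01% Tween-20. Incubations ran 30 min at room temperature, with 10 ug/mL donor/acceptor beads.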
G9a block: qHTS Assay for Inhibitors of Histone Lysine Methyltransferase G9a. Histone-lysine N-methyltransferase EHMT2 (Homo sapiens), Q96KQ7. G9a H3K9 monomethylation, AlphaScreen, 2 h. Potency, µM (highest dose often 102 µM), most hits filed as inhibitors. 350,000 compounds, 8.8% hits; also: nearly all actives have a fitted effect of over 75% in size
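Compounds were preincubated with 20 nM G9a for 15 min, after which biotinylated H3K9 peptide (500 nM) and SAM (20 uM) started a 2 h room-temperature reaction. Monomethylated product was quantified by antibody-based AlphaScreen chemiluminescence.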
JMJD2A Tudor: qHTS Assay for Inhibitors of JMJD2A-Tudor Domain | AID 504339, 2011 | 390,000 compounds, 4.4% hits | Lysine-specific demethylase 4A (Homo sapiens), O75164 | Potency, µM (highest dose often 114 µM), hits mostly inhibitors | AlphaScreen JMJD2A-Tudor / H3K4me3 peptide binding; also: nearly all actives have a fitted effect of over 50% in size
Target sequence (O75164 whole entry, looked up, the tested form may be a part): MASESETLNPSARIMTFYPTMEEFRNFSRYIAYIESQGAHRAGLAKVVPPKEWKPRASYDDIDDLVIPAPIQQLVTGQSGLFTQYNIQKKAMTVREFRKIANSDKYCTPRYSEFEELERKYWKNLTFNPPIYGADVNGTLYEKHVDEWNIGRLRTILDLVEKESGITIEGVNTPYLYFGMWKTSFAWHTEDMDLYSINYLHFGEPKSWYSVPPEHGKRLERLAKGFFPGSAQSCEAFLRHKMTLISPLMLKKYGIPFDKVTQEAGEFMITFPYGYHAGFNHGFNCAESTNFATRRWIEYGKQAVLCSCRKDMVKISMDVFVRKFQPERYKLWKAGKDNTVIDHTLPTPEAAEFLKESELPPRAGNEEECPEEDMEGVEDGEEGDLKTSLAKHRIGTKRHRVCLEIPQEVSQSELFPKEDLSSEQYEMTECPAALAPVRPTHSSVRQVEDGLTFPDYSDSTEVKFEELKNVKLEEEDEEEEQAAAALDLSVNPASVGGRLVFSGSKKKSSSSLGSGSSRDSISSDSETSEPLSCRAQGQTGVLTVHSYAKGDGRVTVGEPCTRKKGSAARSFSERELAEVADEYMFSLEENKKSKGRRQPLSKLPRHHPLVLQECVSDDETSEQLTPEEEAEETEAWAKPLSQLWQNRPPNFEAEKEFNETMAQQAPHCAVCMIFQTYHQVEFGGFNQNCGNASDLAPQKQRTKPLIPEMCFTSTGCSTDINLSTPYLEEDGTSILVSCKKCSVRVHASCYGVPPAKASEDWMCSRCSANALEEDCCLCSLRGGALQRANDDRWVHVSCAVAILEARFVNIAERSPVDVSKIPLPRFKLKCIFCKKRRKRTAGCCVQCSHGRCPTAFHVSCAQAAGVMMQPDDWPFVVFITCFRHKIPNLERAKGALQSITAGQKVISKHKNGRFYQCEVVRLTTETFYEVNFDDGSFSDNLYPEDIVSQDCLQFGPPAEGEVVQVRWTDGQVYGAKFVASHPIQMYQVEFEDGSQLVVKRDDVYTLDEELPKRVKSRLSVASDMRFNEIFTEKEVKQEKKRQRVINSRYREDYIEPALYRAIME
PLK1 PBD inh: qHTS for Inhibitors of PLK1-PDB (polo-like kinase 1 - polo-box domain): Primary Screen; 360,000 compounds, 2.8% hits; AID 720504, 2013; Potency, µM, usual class: inhibitors; Serine/threonine-protein kinase PLK1 (Homo sapiens), P53350; Plk1 PBD binding of FITC phosphopeptide, fluorescence polarization; also: series mostly up to about 57 µM; nearly all actives have a fitted effect of over 65% in size
BAZ2B block: qHTS Assay for Inhibitors of BAZ2B | Bromodomain adjacent to zinc finger domain protein 2B (Homo sapiens), Q9UIF8 | AlphaScreen BAZ2B-H3K14Ac peptide displacement | Potency, µM (highest dose often 114 µM), usual class: inhibitors | 360,000 compounds, 4.4% hits | AID 504333, 2011; also: nearly all actives have a fitted effect of over 60% in size
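AlphaScreen displacement: compounds (up to 110uM) incubated 30 min at room temperature with a preformed 50 nM BAZ2B/50 nM biotinylated H3K14Ac peptide complex in PBS pH 7.4 with Tween-20. Donor and acceptor beads at 10 ug/mL final added, 20 min light-protected before reading.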
Each line names hits and unclear results; the compound was inactive in the other large screens; ! = repeats disagree. An excerpt weighted towards active compounds, which were near 12% of everything screened. Calls follow the shape of the dose curve; as a rule, active = well fitted curve in the direction sought with a large enough effect; inconclusive = small, poorly fitted or top-dose-only effect, or another doubt; inactive = no such curve, though single readings can be large; an effect the other way counts as inactive or inconclusive.

CCCCCSc1cc(O)c(C(CNC)C(C)C)cc1OC (stereo not given)	G9a block 11µM, JMJD2A Tudor inconclusive, BAZ2B block inconclusive
CCN1CCN(Cc2ccc(C)cc2C)CC1	G9a block 56µM, BAZ2B block inconclusive
CN1CCc2c(C#N)c(Cl)nc(Cl)c2C1	G9a block 45µM
NCCc1c[nH]c2ccc(F)cc12	G9a block inconclusive (no result: HP1b binding inh, JMJD2A Tudor, PLK1 PBD inh)
Clc1cccc(N2Cc3cc(-c4ccccc4)ccc3-n3nncc3C2)c1	none (no result: Sfp inh, HP1b binding inh, G9a block, JMJD2A Tudor, BAZ2B block)
C=CCn1c(O)c(C(CC)=Nc2ccc(N(C)C)cc2)c(=O)[nH]c1=O	Sfp inh 50µM, BAZ2B block inconclusive (no result: G9a block)
CC1(C)[C@@H](C=C(Cl)Cl)[C@@H]1C(=O)OCc1c(F)c(F)cc(F)c1F	none (no result: HP1b binding inh, JMJD2A Tudor, PLK1 PBD inh, BAZ2B block)
O=C(CN1CCCCC1)c1ccccc1Cl	G9a block 1.6µM
CC(=O)N(C)CC#CCN1CCC(O)CC1	JMJD2A Tudor 32µM (no result: Sfp inh, G9a block, PLK1 PBD inh, BAZ2B block)
C[C@H]1C[C@H](C)C(=O)[C@@H]([C@H](O)CC2CC(=O)NC(=O)C2)C1	none (no result: HP1b binding inh, G9a block, JMJD2A Tudor, PLK1 PBD inh, BAZ2B block)
O=c1[nH]c(=O)n(CC2CCCO2)c(O)c1/C=C1\C=Nc2ccccc21 (stereo not given)	G9a block 1.3µM, PLK1 PBD inh 27µM
COc1ccccc1N=c1scc(-c2ccc(S(=O)(=O)N3CCCC3)cc2)n1C	HP1b binding inh inconclusive, G9a block 10µM, JMJD2A Tudor inconclusive, BAZ2B block 8.9µM (no result: Sfp inh, PLK1 PBD inh)
O=C1NC(=O)N(Cc2cccs2)C(=O)/C1=C/c1ccc(N2CCOCC2)cc1	Sfp inh 50µM, G9a block inconclusive, PLK1 PBD inh 3µM, BAZ2B block inconclusive
C=CCn1c(O)c(C(C)=Nc2cccc(C(=O)O)c2)c(=O)[nH]c1=O	G9a block 50µM
CC[C@@H]1[C@@H]2C[C@H]3[C@H]4N(C)c5ccccc5[C@@]45C[C@@H]([C@@H]2[C@@H]5O)N3[C@H]1O	none (no result: HP1b binding inh, JMJD2A Tudor, PLK1 PBD inh, BAZ2B block)
Cc1ccc(NP(=O)(c2ccccc2)c2nc3ccccc3s2)cc1 (stereo not given)	G9a block 25µM
O=c1[nH]c(=O)n(-c2ccccc2F)c(O)c1/C=C1\C=Nc2ccccc21	Sfp inh 35µM, G9a block inconclusive, PLK1 PBD inh 4.2µM, BAZ2B block inconclusive
O=C(CN1CCCCC1)c1ccc2c(c1)OCO2	G9a block inconclusive
O=C1NC(=O)N(CCC2=CCCCC2)C(=O)/C1=C/c1ccc(O)cc1	Sfp inh 45µM, G9a block inconclusive, PLK1 PBD inh 2.7µM
O=C(CN1CCCCC1)c1cccc(Br)c1	G9a block 8.9µM
CCN(CC)c1ccc(/C=C2/C(=O)NC(=O)N(CC3CCCO3)C2=O)cc1 (stereo not given)	PLK1 PBD inh inconclusive, BAZ2B block inconclusive (no result: G9a block)
CN(C)C1C(=O)C(C(N)=O)=C(O)C2(O)C(=O)C3=C(O)c4c(O)cccc4C(C)(O)C3CC12 (stereo not given)	G9a block inconclusive, JMJD2A Tudor 40µM, BAZ2B block 13µM
COC(=O)[C@@H]1N=C(c2ccc(OC)cc2)O[C@]12C(=O)N(C)c1cccc(Cl)c12	none (no result: Sfp inh, HP1b binding inh, G9a block, JMJD2A Tudor, BAZ2B block)
CC(C)C[C@H](NC(=O)[C@H](Cc1ccccc1)NC(=O)CNC(=O)[C@H](CS)N(C(=O)[C@@H](N)Cc1ccc(O)cc1)C(C)(C)C)C(=O)N([C@H](C(=O)O)[C@H](C)O)C(C)(C)C	none (no result: HP1b binding inh, JMJD2A Tudor, PLK1 PBD inh, BAZ2B block)
CC(=O)O[C@@H]1C[C@@]2(C)C(c3ccoc3)C[C@H]3O[C@]32[C@]2(C)C(=O)C(O)=C3C(C)(C)C(=O)C=C[C@]3(C)C12 (stereo not given in full)	none (no result: HP1b binding inh, G9a block, JMJD2A Tudor, PLK1 PBD inh, BAZ2B block)
